The labels stand for the following.
T1: RBFOX1 RRM (Homo sapiens, UniProt Q9NWB1 109-208)
T1 sequence: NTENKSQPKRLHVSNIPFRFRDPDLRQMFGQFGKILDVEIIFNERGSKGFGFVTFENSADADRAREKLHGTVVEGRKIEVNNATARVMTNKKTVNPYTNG

B1: UCUCUCC (DNA:RNA)
RNA: GGGAGACCGGAAUUCAGAUUGUCCUCUCUCCUUAAAUCCCGUCGUAGCCACCA
DNA 1: CAATCTGAATTCCGGTCTCCC
DNA 2: TGGTGGCTACGACGGGATT
B2: GACACAG (DNA:RNA)
RNA: GGGAGACCGGAAUUCAGAUUGUCCGACACAGUUAAAUCCCGUCGUAGCCACCA
DNA 1: CAATCTGAATTCCGGTCTCCC
DNA 2: TGGTGGCTACGACGGGATT
B3: UCUUGGG (DNA:RNA)
RNA: B1 RNA with C28U, U29G, C30G, C31G
DNA 1: CAATCTGAATTCCGGTCTCCC
DNA 2: TGGTGGCTACGACGGGATT
B4: UCCGCCC (DNA:RNA)
RNA: B1 RNA with U27C, C28G, U29C
DNA 1: CAATCTGAATTCCGGTCTCCC
DNA 2: TGGTGGCTACGACGGGATT
B5: CCGCAGG (DNA:RNA)
RNA: B1 RNA with U25C, U27G, U29A, C30G, C31G
DNA 1: CAATCTGAATTCCGGTCTCCC
DNA 2: TGGTGGCTACGACGGGATT
B6: UGCUACU (DNA:RNA)
RNA: B1 RNA with C26G, U27C, C28U, U29A, C31U
DNA 1: CAATCTGAATTCCGGTCTCCC
DNA 2: TGGTGGCTACGACGGGATT
B7: GGCACCG (DNA:RNA)
RNA: B2 RNA with A26G, A30C
DNA 1: CAATCTGAATTCCGGTCTCCC
DNA 2: TGGTGGCTACGACGGGATT
B8: CGGCACG (DNA:RNA)
RNA: B1 RNA with U25C, C26G, U27G, U29A, C31G
DNA 1: CAATCTGAATTCCGGTCTCCC
DNA 2: TGGTGGCTACGACGGGATT
B9: GGCCACG (DNA:RNA)
RNA: B2 RNA with A26G, A28C, C29A, A30C
DNA 1: CAATCTGAATTCCGGTCTCCC
DNA 2: TGGTGGCTACGACGGGATT
B10: CUGGCGG (DNA:RNA)
RNA: B2 RNA with G25C, A26U, C27G, A28G, A30G
DNA 1: CAATCTGAATTCCGGTCTCCC
DNA 2: TGGTGGCTACGACGGGATT
B11: UGGGCGC (DNA:RNA)
RNA: B1 RNA with C26G, U27G, C28G, U29C, C30G
DNA 1: CAATCTGAATTCCGGTCTCCC
DNA 2: TGGTGGCTACGACGGGATT
B12: UGGCGGU (DNA:RNA)
RNA: B1 RNA with C26G, U27G, U29G, C30G, C31U
DNA 1: CAATCTGAATTCCGGTCTCCC
DNA 2: TGGTGGCTACGACGGGATT
B13: CUGGCGC (DNA:RNA)
RNA: B2 RNA with G25C, A26U, C27G, A28G, A30G, G31C
DNA 1: CAATCTGAATTCCGGTCTCCC
DNA 2: TGGTGGCTACGACGGGATT
B14: UGGCGCU (DNA:RNA)
RNA: B1 RNA with C26G, U27G, U29G, C31U
DNA 1: CAATCTGAATTCCGGTCTCCC
DNA 2: TGGTGGCTACGACGGGATT
B15: UGGGCGG (DNA:RNA)
RNA: B2 RNA with G25U, A26G, C27G, A28G, A30G
DNA 1: CAATCTGAATTCCGGTCTCCC
DNA 2: TGGTGGCTACGACGGGATT
B16: CAGCUCC (DNA:RNA)
RNA: B1 RNA with U25C, C26A, U27G
DNA 1: CAATCTGAATTCCGGTCTCCC
DNA 2: TGGTGGCTACGACGGGATT
B17: AGACUGC (DNA:RNA)
RNA: B1 RNA with U25A, C26G, U27A, C30G
DNA 1: CAATCTGAATTCCGGTCTCCC
DNA 2: TGGTGGCTACGACGGGATT
B18: AGGGAGG (DNA:RNA)
RNA: B2 RNA with G25A, A26G, C27G, A28G, C29A, A30G
DNA 1: CAATCTGAATTCCGGTCTCCC
DNA 2: TGGTGGCTACGACGGGATT
B19: AAGUGUC (DNA:RNA)
RNA: B2 RNA with G25A, C27G, A28U, C29G, A30U, G31C
DNA 1: CAATCTGAATTCCGGTCTCCC
DNA 2: TGGTGGCTACGACGGGATT
B20: UGAGCAU (DNA:RNA)
RNA: B2 RNA with G25U, A26G, C27A, A28G, G31U
DNA 1: CAATCTGAATTCCGGTCTCCC
DNA 2: TGGTGGCTACGACGGGATT
B21: UCAUGUU (DNA:RNA)
RNA: B1 RNA with U27A, C28U, U29G, C30U, C31U
DNA 1: CAATCTGAATTCCGGTCTCCC
DNA 2: TGGTGGCTACGACGGGATT
B22: GCUGUUA (DNA:RNA)
RNA: B1 RNA with U25G, C28G, C30U, C31A
DNA 1: CAATCTGAATTCCGGTCTCCC
DNA 2: TGGTGGCTACGACGGGATT
B23: GGCGCCG (DNA:RNA)
RNA: B2 RNA with A26G, A28G, A30C
DNA 1: CAATCTGAATTCCGGTCTCCC
DNA 2: TGGTGGCTACGACGGGATT
B24: GUCGGGA (DNA:RNA)
RNA: B2 RNA with A26U, A28G, C29G, A30G, G31A
DNA 1: CAATCTGAATTCCGGTCTCCC
DNA 2: TGGTGGCTACGACGGGATT
B25: GUCGGAU (DNA:RNA)
RNA: B2 RNA with A26U, A28G, C29G, G31U
DNA 1: CAATCTGAATTCCGGTCTCCC
DNA 2: TGGTGGCTACGACGGGATT
B26: GGAUAGU (DNA:RNA)
RNA: B2 RNA with A26G, C27A, A28U, C29A, A30G, G31U
DNA 1: CAATCTGAATTCCGGTCTCCC
DNA 2: TGGTGGCTACGACGGGATT
B27: GUCCGGA (DNA:RNA)
RNA: B2 RNA with A26U, A28C, C29G, A30G, G31A
DNA 1: CAATCTGAATTCCGGTCTCCC
DNA 2: TGGTGGCTACGACGGGATT
B28: GGGGGGA (DNA:RNA)
RNA: B2 RNA with A26G, C27G, A28G, C29G, A30G, G31A
DNA 1: CAATCTGAATTCCGGTCTCCC
DNA 2: TGGTGGCTACGACGGGATT
B29: GGGAUAG (DNA:RNA)
RNA: B2 RNA with A26G, C27G, C29U
DNA 1: CAATCTGAATTCCGGTCTCCC
DNA 2: TGGTGGCTACGACGGGATT
B30: GGGAUUG (DNA:RNA)
RNA: B2 RNA with A26G, C27G, C29U, A30U
DNA 1: CAATCTGAATTCCGGTCTCCC
DNA 2: TGGTGGCTACGACGGGATT
B31: CGGAUUG (DNA:RNA)
RNA: B2 RNA with G25C, A26G, C27G, C29U, A30U
DNA 1: CAATCTGAATTCCGGTCTCCC
DNA 2: TGGTGGCTACGACGGGATT
B32: CGGAUAG (DNA:RNA)
RNA: B2 RNA with G25C, A26G, C27G, C29U
DNA 1: CAATCTGAATTCCGGTCTCCC
DNA 2: TGGTGGCTACGACGGGATT
B33: CACCGGA (DNA:RNA)
RNA: B2 RNA with G25C, A28C, C29G, A30G, G31A
DNA 1: CAATCTGAATTCCGGTCTCCC
DNA 2: TGGTGGCTACGACGGGATT
B34: GGAUUUG (DNA:RNA)
RNA: B2 RNA with A26G, C27A, A28U, C29U, A30U
DNA 1: CAATCTGAATTCCGGTCTCCC
DNA 2: TGGTGGCTACGACGGGATT
B35: GAAUUUG (DNA:RNA)
RNA: B2 RNA with C27A, A28U, C29U, A30U
DNA 1: CAATCTGAATTCCGGTCTCCC
DNA 2: TGGTGGCTACGACGGGATT

These results are taken from PMC9911399, “Two distinct binding modes provide the RNA-binding protein RbFox with extraordinary sequence specificity”.

Changes are numbered by the printed parent chain; changes in the protein carry UniProt numbers. Whole data set: some 16,000 sequences, median “ka relative to ugcaugu” near 0.0091, cut for the highest 2% near 0.032. This excerpt belongs to a sample that is enriched for the highest values.

In the assay the target is T1, RBFOX1 RRM. The assay is described as follows: EMSA; HiTS-Eq, 1 nM pool, 10 min; buffer printed only for the single-RNA assays: 10 mM Tris pH 7.5, 150 mM NaCl, 3.4 mM EDTA, 0.001% NP-40, 30 C. The note with it: tags: His6 N-terminal (pET28a); label: 5' 32P. The gist of the method:
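A pool of RNA with 7 randomized nucleotides, 5′-radiolabelled and with DNA-annealed flanks, was equilibrated at 1 nM for 10 min in 50 µL with purified RbFox RRM, wild type or mutant, across increasing protein concentrations. Free RNA was separated by 8% native PAGE, excised, reverse-transcribed, barcoded by PCR and sequenced. Relative association constants were obtained from read-count changes of each RNA species versus the control reaction and normalised to the cognate motif.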
For orientation: A gel shift assay detects complexes by their altered migration in electrophoresis.
In the case of B1, the binding signal was 0.00975 KA relative to UGCAUGU.

As to B2, the binding signal was 0.00906 KA relative to UGCAUGU.

Turning to B3, the binding signal is 0.00663 KA relative to UGCAUGU.

As to B4, the binding signal was 0.00894 KA relative to UGCAUGU.

B5: the binding signal was 0.0108 KA relative to UGCAUGU.

Regarding B6, the binding signal was 0.0158 KA relative to UGCAUGU.

Turning to B7, the binding signal is 0.0143 KA relative to UGCAUGU.

With B8, the binding signal was 0.0377 KA relative to UGCAUGU.

In the case of B9, the binding signal was 0.00911 KA relative to UGCAUGU.

For B10, the binding signal was 0.00866 KA relative to UGCAUGU.

As for B11, the binding signal was 0.0335 KA relative to UGCAUGU.

In the case of B12, the binding signal was 0.0227 KA relative to UGCAUGU.

B13: the binding signal was 0.02 KA relative to UGCAUGU.

Regarding B14, the binding signal is 0.0198 KA relative to UGCAUGU.

As to B15, the binding signal is 0.0408 KA relative to UGCAUGU.

Take B16: the binding signal is 0.00767 KA relative to UGCAUGU.

B17: the binding signal was 0.0128 KA relative to UGCAUGU.

As for B18, the binding signal is 0.0245 KA relative to UGCAUGU.

In the case of B19, the binding signal was 0.0153 KA relative to UGCAUGU.

As to B20, the binding signal is 0.0172 KA relative to UGCAUGU.

With B21, the binding signal is 0.0106 KA relative to UGCAUGU.

Turning to B22, the binding signal is 0.0113 KA relative to UGCAUGU.

On to B23, for which the binding signal is 0.00841 KA relative to UGCAUGU.

As to B24, the binding signal is 0.0117 KA relative to UGCAUGU.

As to B25, the binding signal is 0.00831 KA relative to UGCAUGU.

Consider B26, for which the binding signal was 0.0169 KA relative to UGCAUGU.

For the molecule B27, the binding signal is 0.00347 KA relative to UGCAUGU.

For the molecule B28, the binding signal is 0.0226 KA relative to UGCAUGU.

Turning to B29, the binding signal is 0.0337 KA relative to UGCAUGU.

Turning to B30, the binding signal was 0.0593 KA relative to UGCAUGU.

B31: the binding signal is 0.0329 KA relative to UGCAUGU.

Take B32: the binding signal was 0.0228 KA relative to UGCAUGU.

On to B33, for which the binding signal was 0.00389 KA relative to UGCAUGU.

For B34, the binding signal is 0.034 KA relative to UGCAUGU.

Regarding B35, the binding signal is 0.0172 KA relative to UGCAUGU.
